# Measured values published in PubChem BioAssay.
# The source made the active and inactive calls.
# Tests used:
# [1] = optical density shifts of acrAB sulA E. coli – strain DRC41, OD650, 48 h, E. coli filamentation inducer project, primary screen (AID 1152); settings: higher = more signal, called active from +8 up or from −8 down;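 also: E. coli MC1000 strain DRC41 lacking acrAB efflux pump and sulA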
# [2] = probe aLefty1 binding on compound microarray – biochemical, small-molecule microarray, 635/667 nm fluorescence, primary screen (AID 1153); settings: higher = more signal;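 also: score merges spot fluorescence with signal-to-noise ratio from the scanned slide images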
# [3] = plasmodial surface anion channel blockers, osmotic lysis – cell-based, P. falciparum Indochina, OD700, 1 h, primary screen (AID 1154); settings: P. falciparum Indochina infected RBC osmotic lysis, higher = more signal, called active from +8 up or from −8 down
# [4] = plasmodial surface anion channel blockers, osmotic lysis – cell-based, P. falciparum Indochina, OD700, 2 h, primary screen (AID 1155);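 also: lysis reports solute entry through the parasite surface anion channel PSAC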; settings: P. falciparum Indochina infected erythrocytes, higher = more signal, called active from +8 up or from −8 down
# [5] = changes in parasitized red cell lysis, either direction – P. falciparum Indochina, OD700, 3 h, PSAC antagonist project, primary screen (AID 1156); settings: P. falciparum-infected erythrocytes, osmotic lysis, higher = more signal, called active from +8 up or from −8 down
# [6] = plasmodial surface anion channel blockers, osmotic lysis – cell-based, P. falciparum Indochina, OD700, 18 h, primary screen (AID 1157); settings: P. falciparum Indochina infected erythrocytes, osmotic lysis OD700, 18 h; higher = more signal, called active from +8 up or from −8 down
# [7] = S6 kinase pathway phospho-S6 level changes – cell-based, A549, cytoblot, luminescence, serum-stimulated, primary screen (AID 1158); settings: 5 h, higher = more signal;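 also: serum-stimulated A549 lung adenocarcinoma cells; signal is phosphorylated S6 detected by cytoblot immunostaining with HRP secondary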
# [8] = biological target: NADPH oxidase 2 (Homo sapiens) (UniProt P04839); experiment: compounds shifting NOX2 Amplex Red fluorescence – cell-based, HEK293-NOX2, PMA-stimulated, NOX inhibitor project, primary screen (AID 1159); settings: 45 min, higher = more signal, called active from +8 up or from −8 down; also: test concentration not given here
# [9] = biological target: NADPH oxidase 4 (Homo sapiens) (UniProt Q9NPH5); experiment: compounds shifting NOX4 Amplex Red fluorescence – cell-based, HEK293-NOX4, tetracycline-induced, NOX inhibitor project, primary screen (AID 1160); settings: HEK293-NOX4, Amplex Red H2O2 fluorescence, 45 min; higher = more signal, called active from +8 up or from −8 down
# [10] = biological target: NADPH oxidase 5 (Homo sapiens) (UniProt Q96PH1); experiment: compounds shifting NOX5 Amplex Red fluorescence – cell-based, HEK293-NOX5, NOX inhibitor project, primary screen (AID 1161); settings: HEK293-NOX5, ionomycin, 45 min, higher = more signal
# [11] = compound effects on lung adenocarcinoma cell viability – A549, calcein-AM fluorescence, 48 h, basal, profiling panel (AID 1162); settings: higher = more signal; also: test concentration not given here
# [12] = compound effects on differentiated 3T3-L1 adipocyte viability – cell-based, 3T3-L1 adipocytes, calcein-AM fluorescence, 48 h, basal, profiling panel (AID 1163); settings: 3T3-L1 adipocytes viability, higher = more signal; also: test concentration not given here
# [13] = compound effects on hepatocellular carcinoma cell viability – HepG2, calcein-AM fluorescence, 48 h, basal, profiling panel (AID 1164); settings: higher = more signal; also: test concentration not given here
# [14] = compound effects on multiple myeloma cell viability – MM1S, calcein-AM fluorescence, 48 h, basal, profiling panel (AID 1165); settings: higher = more signal;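 also: viability of MM1S multiple myeloma cells under basal unstimulated conditions; test concentration not given here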
# [15] = calcein-AM signal in unstimulated myeloma cells – cell-based, calcein-AM fluorescence, 48 h, PK04 Diversity Set, profiling panel (AID 1166); settings: RPMI8226 myeloma viability, higher = more signal;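 also: cells grown under basal conditions without added stimulus; test concentration not given here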
# [16] = JC-1 mitochondrial signal, unstimulated HepG2 cells – cell-based, JC-1 fluorescence, 24 h, 100 nL compound, profiling panel (AID 1167); settings: HepG2 mitochondrial potential, higher = more signal; also: test concentration not given here
# [17] = JC-1 mitochondrial signal, unstimulated adipocytes – cell-based, JC-1 fluorescence, 3T3-L1 adipocytes, 24 h, 100 nL compound, profiling panel (AID 1168); settings: JC-1 mitochondrial fluorescence, higher = more signal, called active from +8 up or from −8 down; also: test concentration not given here
# [18] = JC-1 mitochondrial signal, unstimulated myeloma cells – cell-based, JC-1 fluorescence, RPMI8226, 24 h, 100 nL compound, profiling panel (AID 1169); settings: JC-1 mitochondrial potential fluorescence, higher = more signal; also: test concentration not given here
# [19] = JC-1 mitochondrial signal, unstimulated MM1S myeloma – cell-based, JC-1 fluorescence, 24 h, 100 nL compound, profiling panel (AID 1170); settings: MM1S mitochondrial potential, higher = more signal; also: test concentration not given here
# [20] = resazurin metabolic signal in A549 cells – cell-based, resazurin fluorescence, 24 h, PK04 Diversity Set, profiling panel (AID 1171); settings: A549 viability, higher = more signal, called active from +8 up or from −8 down; also: test concentration not given here
# Chain of NADPH oxidase 2 (Homo sapiens) (P04839 whole entry, looked up): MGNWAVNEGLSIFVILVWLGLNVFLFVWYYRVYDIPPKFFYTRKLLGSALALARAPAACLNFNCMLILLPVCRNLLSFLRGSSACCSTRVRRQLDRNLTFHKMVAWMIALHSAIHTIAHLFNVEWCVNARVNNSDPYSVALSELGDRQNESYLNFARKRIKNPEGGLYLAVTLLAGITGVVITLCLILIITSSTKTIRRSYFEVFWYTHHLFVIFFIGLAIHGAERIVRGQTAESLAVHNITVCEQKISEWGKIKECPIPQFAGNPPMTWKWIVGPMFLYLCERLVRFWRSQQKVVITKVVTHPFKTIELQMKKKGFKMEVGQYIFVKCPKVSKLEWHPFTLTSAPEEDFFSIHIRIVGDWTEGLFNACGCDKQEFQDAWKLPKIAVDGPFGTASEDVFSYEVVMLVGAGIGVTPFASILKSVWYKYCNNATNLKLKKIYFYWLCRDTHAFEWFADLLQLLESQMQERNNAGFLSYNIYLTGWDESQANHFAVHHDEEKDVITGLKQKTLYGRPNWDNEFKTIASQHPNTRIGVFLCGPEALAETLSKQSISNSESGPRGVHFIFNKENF
# Chain of NADPH oxidase 4 (Homo sapiens) (Q9NPH5 whole entry, looked up): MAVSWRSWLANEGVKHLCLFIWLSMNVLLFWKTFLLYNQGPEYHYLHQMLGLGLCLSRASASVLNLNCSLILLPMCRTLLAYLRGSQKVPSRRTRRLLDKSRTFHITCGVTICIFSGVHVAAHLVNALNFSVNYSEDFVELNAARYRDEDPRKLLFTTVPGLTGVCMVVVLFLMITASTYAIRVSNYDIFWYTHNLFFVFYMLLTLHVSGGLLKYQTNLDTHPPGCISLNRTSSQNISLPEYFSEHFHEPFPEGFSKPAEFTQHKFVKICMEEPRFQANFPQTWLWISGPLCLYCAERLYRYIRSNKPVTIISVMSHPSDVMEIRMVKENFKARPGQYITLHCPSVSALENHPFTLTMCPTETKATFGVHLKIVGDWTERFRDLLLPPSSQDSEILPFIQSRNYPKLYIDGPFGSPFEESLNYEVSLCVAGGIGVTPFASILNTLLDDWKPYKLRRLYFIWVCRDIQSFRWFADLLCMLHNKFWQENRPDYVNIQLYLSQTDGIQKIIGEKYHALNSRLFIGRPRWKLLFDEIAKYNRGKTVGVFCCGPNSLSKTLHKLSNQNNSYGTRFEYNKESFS
# Chain of NADPH oxidase 5 (Homo sapiens) (Q96PH1 whole entry, looked up): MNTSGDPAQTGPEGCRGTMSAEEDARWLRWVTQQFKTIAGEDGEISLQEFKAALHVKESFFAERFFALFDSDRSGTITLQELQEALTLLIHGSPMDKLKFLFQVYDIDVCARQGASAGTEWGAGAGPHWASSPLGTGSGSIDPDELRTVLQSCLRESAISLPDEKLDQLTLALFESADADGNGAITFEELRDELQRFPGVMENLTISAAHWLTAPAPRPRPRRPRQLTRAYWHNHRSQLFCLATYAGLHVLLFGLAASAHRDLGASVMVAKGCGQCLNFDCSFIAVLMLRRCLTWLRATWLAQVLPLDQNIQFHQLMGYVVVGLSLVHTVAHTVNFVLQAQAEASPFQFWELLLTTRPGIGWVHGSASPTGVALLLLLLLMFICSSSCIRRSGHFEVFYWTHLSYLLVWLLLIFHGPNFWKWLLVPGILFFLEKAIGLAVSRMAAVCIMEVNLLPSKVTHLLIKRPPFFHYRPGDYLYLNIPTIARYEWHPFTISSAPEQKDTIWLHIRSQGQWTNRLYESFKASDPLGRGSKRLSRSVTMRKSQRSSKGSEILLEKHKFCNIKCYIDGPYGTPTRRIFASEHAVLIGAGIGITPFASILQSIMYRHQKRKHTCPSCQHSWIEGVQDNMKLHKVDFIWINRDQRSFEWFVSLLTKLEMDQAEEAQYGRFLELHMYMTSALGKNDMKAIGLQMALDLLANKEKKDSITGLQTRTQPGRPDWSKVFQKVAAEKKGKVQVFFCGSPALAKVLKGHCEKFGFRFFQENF
Structure (SMILES),z-score [1],composite z-score [2],z-score [3],z-score [4],z-score [5],z-score [6],z-score [7],z-score [8],z-score [9],z-score [10],z-score [11],z-score [12],z-score [13],z-score [14],z-score [15],z-score [16],z-score [17],z-score [18],z-score [19],z-score [20]
[N-]=[N+]=NCc1ccccc1[C@H]1OC(c2ccc(OCCCO)cc2)=N[C@@]1(CCS(=O)(=O)c1ccccc1)C(=O)NCc1ccccc1,1.14 (inactive),-0.271,25 (active),8.39 (active),1.49 (inactive),1.38 (inactive),0.127,2.27 (inactive),0.837 (inactive),-0.887,2.47,-0.0706,1.35,-0.65,0.414,-0.627,-0.0258 (inactive),-1.02,-0.531,1.73 (inactive)
CC(C)C[C@@H]1NC(=O)[C@@]23C(=O)N[C@@H](Cc4ccccc4)C2[C@H](C)[C@@]2(C)O[C@H]2C3/C=C/C/C=C\CNC(=O)[C@@H](C)NC1=O (stereo not given in full),0.767 (inactive),-0.444,0.961 (inactive),-1.13 (inactive),-0.826 (inactive),-0.967 (inactive),0.338,0.848 (inactive),1.65 (inactive),0.953,-0.366,0.718,-0.0346,0.761,-1.12,0.991,0.625 (inactive),0.207,-0.342,1.16 (inactive)
COC(=O)[C@@]1(Cc2ccc(OC)cc2)[C@H]2c3cc(C(=O)N4CCCC4)n(Cc4ccc(S(C)(=O)=O)cc4)c3C[C@H]2CN1C(=O)c1ccccc1,-1.08 (inactive),0.315,2.29 (inactive),0.326 (inactive),0.6 (inactive),0.617 (inactive),-0.688,0.385 (inactive),-0.389 (inactive),-1.7,-0.112,0.842,0.47,0.137,-0.403,2.63,-0.606 (inactive),-0.7,-1.15,0.105 (inactive)
COc1cccc(/C=C(\C#N)C(=O)Nc2c(C)n(C)n(-c3ccccc3)c2=O)c1,1.42 (inactive),-0.168,2.13 (inactive),-0.901 (inactive),0.381 (inactive),-0.924 (inactive),1.06,-0.355 (inactive),0.139 (inactive),0.595,2.14,1.12,1.01,-0.485,0.101,0.778,0.159 (inactive),0.505,-0.535,-0.589 (inactive)
CCOC(=O)C1=C[C@@H](c2ccccc2)N(S(=O)(=O)c2ccc(C)cc2)[C@H]1c1ccccc1,-0.388 (inactive),0.119,13.8 (active),2.21 (inactive),-0.657 (inactive),0.708 (inactive),-0.8,-0.395 (inactive),-0.395 (inactive),0.565,-0.834,-0.926,-0.813,-1.14,-1.16,1.62,-2.52 (inactive),-0.368,-0.0131,0.537 (inactive)
C=C(COC)/C(=C/C[C@@H](OC(=O)c1ccncc1)c1ccccc1OCCO)c1cc(C(=O)OC)ccc1OC,0.132 (inactive),-0.0654,23.5 (active),6 (inactive),1.74 (inactive),1.02 (inactive),0.171,-0.97 (inactive),-1.4 (inactive),-2.07,2.37,-0.193,-0.11,-3.29,-1.63,1.35,-1.04 (inactive),-0.735,-1.9,0.314 (inactive)
COCCOC(=O)N1C(=O)[C@@]2(c3cc(C#CC4(O)CCCCCC4)ccc31)[C@H](c1ccc(OCCO)cc1)N1[C@H](c3ccccc3)[C@H](c3ccccc3)OC(=O)[C@H]1[C@@H]2C(=O)Nc1nc2ccccc2s1,-0.595 (inactive),0.718,2.53 (inactive),2.08 (inactive),0.834 (inactive),1.53 (inactive),-0.652,0.549 (inactive),0.131 (inactive),1.94,0.0809,0.676,0.499,-2.09,-2.15,-3.31,1.1 (inactive),-1.07,-1.46,0.813 (inactive)
COC(=O)c1c2oc(c1C(=O)OC)C(=O)N1CCC[C@H]1Cn1nncc1CN(Cc1ccccc1)C(=O)N[C@H](CO)CC2,1.53 (inactive),0.0429,0.834 (inactive),0.609 (inactive),-0.418 (inactive),0.924 (inactive),0.429,-0.521 (inactive),0.556 (inactive),1.19,-0.0989,-0.723,0.436,0.829,0.394,0.488,0.172 (inactive),-0.136,-0.882,0.744 (inactive)
O=C1C2C=CC(C(O)c3ccco3)N(Nc3ccccc3)C2C(=O)N1c1ccccc1 (stereo not given),-0.292 (inactive),-0.0302,0.89 (inactive),-0.0044 (inactive),-0.284 (inactive),0.851 (inactive),-0.647,-1.61 (inactive),-2.98 (inactive),-2.52,0.133,-1.03,0.473,0.249,0.458,-0.45,0.255 (inactive),-0.364,-0.267,0.649 (inactive)
C=C(/C(=C/C[C@H](OC(=O)c1ccncc1)c1cccc(OCCO)c1)c1cnc2ccccc2c1)C(C)C,-0.599 (inactive),-0.0046,6.01 (inactive),2.44 (inactive),-2.09 (inactive),0.626 (inactive),-0.787,-4.67 (inactive),-0.946 (inactive),-1.49,-1.69,-1.31,-3.17,-3.07,-2.93,-0.437,-0.649 (inactive),-0.0462,-0.888,-1.68 (inactive)
COC(=O)C(CC#Cc1ccc2c(c1)[C@]1(C(=O)N2)[C@H](C(=O)Nc2nc3ccccc3s2)[C@H]2C(=O)O[C@H](c3ccccc3)[C@H](c3ccccc3)N2[C@@H]1c1ccc(OCCO)cc1)C(=O)OC,2.65 (inactive),0.5,5.91 (inactive),0.782 (inactive),0.299 (inactive),-1.27 (inactive),1.76,1.1 (inactive),0.326 (inactive),0.613,0.686,1.18,1.64,-0.82,-1.97,-3.2,1.59 (inactive),-1,-0.693,0.0002 (inactive)
COC(=O)[C@@]1(Cc2ccc(OC)cc2)[C@H]2c3cc(C(=O)N4CCCC4)n(Cc4cc(C)n(C)n4)c3C[C@H]2CN1C(=O)c1ccccc1,-0.703 (inactive),0.947,1.46 (inactive),0.279 (inactive),0.63 (inactive),0.494 (inactive),-0.458,0.755 (inactive),-0.134 (inactive),-2.8,-0.0671,-0.471,0.851,0.559,0.192,3.05,0.00691 (inactive),-0.475,-1.37,0.0924 (inactive)
NCCCCCNC(=O)[C@H]1C[C@H]2C(=O)N[C@@H](Cc3ccccc3)C(=O)N2[C@H]1c1ccc(O)cc1,0.097 (inactive),1.01,3.38 (inactive),0.288 (inactive),1.54 (inactive),0.204 (inactive),0.0042,0.354 (inactive),-0.384 (inactive),-0.912,0.422,0.774,-0.642,0.309,0.141,-0.746,-0.595 (inactive),-0.135,-0.378,0.107 (inactive)
CC1(C)C(=O)C(c2ccccc2)=C2CN3C(=O)N(CCc4ccccc4)C(=O)C3(Cc3ccc(F)cc3)C=C21 (stereo not given),-2.48 (inactive),0.595,2.94 (inactive),0.371 (inactive),1.8 (inactive),0.765 (inactive),-0.16,-0.952 (inactive),-4.15 (inactive),-3.9,-0.767,0.366,0.184,-1.24,-1.81,0.39,-1.91 (inactive),-0.733,-0.59,-0.745 (inactive)
CCCNC(=O)[C@@]1(C)c2ccccc2C(=O)N(Cc2ccccc2)[C@H]1c1ccc(CO)cc1,1.3 (inactive),0.594,3.35 (inactive),0.505 (inactive),0.231 (inactive),0.157 (inactive),0.0612,-0.703 (inactive),-0.0486 (inactive),0.885,-0.0623,0.47,1.03,-0.542,0.485,4.13,-0.0853 (inactive),-0.415,1.14,1.47 (inactive)
C=C(COC)C(=O)CC[C@H](OC(=O)c1cccnc1)c1ccc(CO)o1,-0.471 (inactive),-0.147,0.904 (inactive),0.0112 (inactive),-0.376 (inactive),0.063 (inactive),-0.262,0.337 (inactive),-0.159 (inactive),0.221,-0.15,-0.266,-0.53,-0.401,-0.535,-0.981,-0.492 (inactive),0.541,-0.267,-0.452 (inactive)
C=CC1c2cc(O)c(OC)cc2CCN1Cc1ccc([N+](=O)[O-])o1 (stereo not given),1.09 (inactive),0.0455,7.89 (inactive),1.17 (inactive),-0.0585 (inactive),0.596 (inactive),0.325,-3.42 (inactive),-3.12 (inactive),-3.25,0.654,-0.187,-0.143,-0.429,0.413,-0.22,0.362 (inactive),-0.0931,0.877,0.0283 (inactive)
C[C@@H]1ON(c2ccc(I)cc2)[C@H](c2ccc(OC(=O)OC(C)(C)C)cc2)[C@H]1C(=O)N1C(=O)OC[C@H]1Cc1ccccc1,2.67 (inactive),-0.191,0.789 (inactive),-0.474 (inactive),0.546 (inactive),-1.73 (inactive),1.5,-5.57 (inactive),0.237 (inactive),1.39,0.0132,1.06,1.61,-0.234,0.351,0.144,0.498 (inactive),-0.366,-1.81,1.33 (inactive)
